Source: PubChem
CYP2C19 inh: inhibitors of human CYP2C19; P33261; CYP2C19 Supersomes, luciferin-H EGE luminescence, 30 min; inhibition, % at 5 µM; actives 21% (n = 96,000); AID 778;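 active = CYP2C19 inhibition above a set limit at 5 µM in the primary screen, cut at about 50% in these data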;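 also: plate controls were negative control wells for no effect and 2.5 mM tranylcypromine positive control for full effect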
Target sequence (P33261 whole entry, looked up): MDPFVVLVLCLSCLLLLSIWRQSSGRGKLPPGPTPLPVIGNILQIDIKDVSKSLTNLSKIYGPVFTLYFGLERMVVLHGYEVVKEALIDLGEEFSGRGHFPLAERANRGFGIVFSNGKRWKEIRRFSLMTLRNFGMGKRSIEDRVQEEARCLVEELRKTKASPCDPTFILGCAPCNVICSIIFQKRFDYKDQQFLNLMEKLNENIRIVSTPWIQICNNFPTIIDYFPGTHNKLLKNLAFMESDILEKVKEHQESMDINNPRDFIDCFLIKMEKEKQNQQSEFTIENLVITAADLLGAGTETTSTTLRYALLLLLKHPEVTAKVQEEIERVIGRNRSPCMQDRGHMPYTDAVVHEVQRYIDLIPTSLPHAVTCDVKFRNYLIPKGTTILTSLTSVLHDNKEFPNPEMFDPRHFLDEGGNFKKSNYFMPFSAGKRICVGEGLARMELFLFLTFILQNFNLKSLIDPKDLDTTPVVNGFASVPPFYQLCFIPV
CYP2C9 inh: human CYP2C9 inhibition; P11712; actives 20% (n = 96,000); AID 777; inhibition, % at 5 µM; CYP2C9 Supersomes, luciferin-H conversion, luminescence;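 active = blocking of liver enzyme CYP2C9 beyond about 50% at 5 µM, limit read from the data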
Cav3 T inh: human Cav3.2 channel inhibition, primary screen | O95180 | Cav3.2-expressing cells, Fluo-4 calcium fluorescence FDSS; hits give low values | B-score at 10 µM | actives 4% (n = 100,000) | AID 449739;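 active = single-dose well whose peak fluorescence ratio is a statistical outlier from its plate by either plate-standardised score or position-corrected B-score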
CYP2C9 act: activators of human CYP2C9; P11712; recombinant CYP2C9, luciferin-H conversion, luminescence; hits give high values; factor 1 = untreated enzyme, 0 = blocked; activation factor at 5 µM; actives 1.4% (n = 96,000); AID 1024;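 active = activation factor of 2 or more for CYP2C9 at a 5 µM dose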;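 also: 0 = sulfaphenazole-blocked wells and 1 = vehicle-only wells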
CYP2C19 activ: activators of human cytochrome P450 2C19; AID 1025; 96,000 tested, under 10 active; recombinant CYP2C19, luciferin-H EGE luminescence; hits give high values; 0 = fully inhibited enzyme, 1 = untreated enzyme; activation factor at 5 µM; P33261;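 active = activation factor of at least 2 at 5 µM in the primary screen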;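 also: 0 = wells with 2.5 mM tranylcypromine and 1 = vehicle-only wells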
PTK2B oligo ant: blocks oligomerization of human Pyk2 in cells. AID 1347419. Q293 cells, Pyk2 FERM NanoBiT luminescence; hits give low values. z-score (the deposit names both 25 µM and 10 µM). Q14289. actives 0.83% (n = 99,000);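 active = Z-score of -3 or lower, scaled per plate to the spread of control and sample wells; inactive = z-score above -3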;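 also: negative z-score means lost luminescence so less FERM oligomerization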
Starred values were filed as active, the others as inactive; nt = no result shown. Compounds with a hit are over-represented: about 27% of the library has one in this group of screens.

SMILES	CYP2C19 inh	CYP2C9 inh	Cav3 T inh	CYP2C9 act	CYP2C19 activ	PTK2B oligo ant
Cc1ccc(S(=O)(=O)NC(=O)Nc2ccc(F)cc2)cc1	nt	nt	-0.312	nt	nt	0.05
O=C(OCCN(C1=NS(=O)(=O)c2ccccc21)c1ccc(Cl)cc1)c1ccco1	86.4*	85.0*	-1.61	0.2	0.1	1.42
CC(=O)C(C(C)=O)c1c(Cl)c(O)c(O)c2c(C(=O)c3ccccc3)coc12	8.9	86.3*	-1	0.1	0.9	-2.91
CCOC(=O)c1ccc(NS(=O)(=O)c2cccc3nsnc23)cc1	36.7	77.7*	0.000434	0.2	0.6	-1.61
CC(O)Cc1nsc(NC(=O)c2ccc(Br)o2)n1 (configuration not stated)	-5.3	-8.0	-0.127	1.1	1.1	-0.11
C=CCn1c(SCC(=O)Nc2ncc(Cc3cc(Cl)ccc3Cl)s2)nnc1-c1ccncc1	56.1*	16.8	0.702	0.8	0.4	-0.63
CCn1c(Sc2ccc(N)cc2Cl)nc2ccccc21	87.0*	-126.9	-2.94	2.3*	0.1	-1.83
Cc1ccc(CCN2C(=O)CCC2(C)C(=O)NCc2cccnc2)cc1 (configuration not stated)	10.9	17.9	0.838	0.8	0.9	0.23
NC(=O)C1CCN(C(=O)c2cc(S(=O)(=O)N3CCOCC3)c(Cl)cc2Cl)CC1	4.1	-0.4	0.343	1	1	0.58
CCOC(=O)C1CCN(C(=O)c2cccnc2)CC1	29.0	-1.9	0.766	1	0.7	-0.61
CCn1nc(C(=O)N2CCc3ccccc3C2)c2ccccc2c1=O	65.5*	69.4*	1.42	0.3	0.3	-0.62
CCOC(=O)CSc1nc2c(c(-c3ccc(C)o3)c1C#N)CCCC2	69.7*	47.1	-1.25	0.5	0.3	-0.68
CCCNc1nc(C)cc(-c2cc(C(=O)NC3CCCC3)on2)n1	nt	nt	-0.216	nt	nt	nt
COc1ccc(OCc2cccc(C(=O)Nn3cc([N+](=O)[O-])cn3)c2)cc1	nt	nt	-2.9	nt	nt	-0.48
CS(=O)(=O)N(CC(=O)N1CCN(Cc2ccccc2)CC1)Cc1ccccc1	25.3	21.6	-1.89	0.8	0.7	-0.54
O=C(c1cccn2c(=O)c3cc4ccccc4cc3nc12)N1CCN(c2ccccc2)CC1	29.5	29.5	nt	0.7	0.7	nt
C=CC[C@]12CC=CC(=O)[C@@]1(O)O[C@H](c1ccc(OC)c(OC)c1)[C@H]2C	nt	nt	0.155	nt	nt	nt
CCCCn1c(=O)[nH]c(=O)c2c1nc(-c1ccncc1)n2CCOC	37.3	41.1	1.15	0.6	0.6	0.21
CC1(C)Oc2nc3ccccc3n2/C1=C\C#N	nt	nt	-0.246	nt	nt	-0.1
COc1cccc(NC(=O)CCCn2c(=O)[nH]c3ccccc3c2=O)c1	25.0	72.2*	0.233	0.3	0.8	-0.06
N#CCCN1CCN(S(=O)(=O)c2ccc3c(c2)OCCCO3)CC1	81.7*	8.1	0.0128	0.9	0.2	1.07
COc1ccc(-c2nn(CC(=O)N(C)C)c(=O)c3ccccc23)cc1	6.3	11.1	0.679	0.9	0.9	0.78
N/C(=N\OC(=O)Cc1cccs1)c1ccc([N+](=O)[O-])cc1	nt	nt	nt	nt	nt	0.37
CCOCCCn1c(-c2ccc(Cl)cc2)n[nH]c1=S	84.0*	50.6*	0.625	0.5	0.2	0.17
Cc1ccc2c(c1)nnn2C1CCN(CC(=O)NCCc2nc3ccccc3[nH]2)CC1	21.7	23.9	0.718	0.8	0.8	1.64
Cc1ccc(SCc2noc(C(=O)NC(C)C)c2C(=O)O)cc1C	10.7	80.3*	-0.275	0.2	0.9	nt
COc1ccc(S(=O)(=O)NCCC(=O)NC2CCCCCCC2)cc1	nt	nt	1.18	nt	nt	-0.07
CCOC(=O)c1sc(NC(=O)CSc2n[nH]c(-c3ccncc3)n2)c(C#N)c1C	3.5	50.6*	1.23	0.5	1	-2.12
C=CCn1c(SCc2c(C)noc2C)nnc1C1COc2ccccc2O1 (configuration not stated)	33.2	61.3*	-4.87*	0.4	0.7	0.56
Cc1c(O)cc2c(c1O)C(=O)CC(c1ccccc1)O2 (configuration not stated)	nt	nt	-2.36	nt	nt	nt
